Most compounds without a hit are left out; they make up all but 1.1% or so of the library.
Giardia FBPA inh-1 – qHTS Assay for Inhibitors of Fructose-1,6-bisphosphate Aldolase from Giardia Lamblia; 290,000 compounds, 0.71% hits; purified Giardia FBPA; AID 2451, 2010; Potency, µM (highest dose often 59.6 µM), actives largely listed as inhibitors; further: nearly all actives have a fitted effect of over 55% in size
Target sequence (A8B2U2 whole entry, looked up): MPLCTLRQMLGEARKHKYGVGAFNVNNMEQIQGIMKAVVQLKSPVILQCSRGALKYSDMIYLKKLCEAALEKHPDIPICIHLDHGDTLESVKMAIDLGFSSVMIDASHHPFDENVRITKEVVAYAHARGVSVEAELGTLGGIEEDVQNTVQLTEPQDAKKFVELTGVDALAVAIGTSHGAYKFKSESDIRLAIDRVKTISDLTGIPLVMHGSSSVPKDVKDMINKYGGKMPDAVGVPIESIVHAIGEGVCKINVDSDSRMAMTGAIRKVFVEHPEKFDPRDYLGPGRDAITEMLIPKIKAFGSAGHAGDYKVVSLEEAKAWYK
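Giardia FBPA (40 nM reagent) was preincubated 10 min at RT with compound (up to 57.5 uM final), then substrate plus GAPDH/TPI/NAD/arsenate coupling system with diaphorase/resazurin was added; resorufin fluorescence (525/598 nm) was read after 20 min.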
AmpC inh detg – qHTS Inhibitors of AmpC Beta-Lactamase (assay with detergent); AmpC hydrolysis of nitrocefin, absorbance 480 nm, 0.01% Triton; Potency, µM (series often up to 114 µM), actives largely listed as inhibitors; 370,000 compounds, 0.041% hits; AID 485294, 2010; further: nearly all actives have a fitted effect of over 25% in size
Target sequence (P00811 whole entry, looked up): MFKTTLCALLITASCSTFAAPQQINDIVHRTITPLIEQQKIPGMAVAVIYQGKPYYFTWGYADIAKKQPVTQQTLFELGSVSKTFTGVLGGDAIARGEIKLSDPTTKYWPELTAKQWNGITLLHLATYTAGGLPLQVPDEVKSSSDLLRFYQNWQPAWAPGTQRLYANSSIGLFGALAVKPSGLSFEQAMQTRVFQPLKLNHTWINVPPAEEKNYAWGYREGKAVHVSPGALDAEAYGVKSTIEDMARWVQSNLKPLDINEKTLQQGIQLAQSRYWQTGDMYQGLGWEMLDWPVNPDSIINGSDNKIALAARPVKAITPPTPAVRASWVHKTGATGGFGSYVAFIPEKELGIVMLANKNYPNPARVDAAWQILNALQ
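20 mM phosphate pH 7.0 + 0.01% (detergent screen) or 0.0001% Triton X-100; 5.3 nM AmpC reagent; cpd preinc 15 min RT; nitrocefin (800 uM stock) to start; A480 q20 s × 4 min; Activity was normalised to no-enzyme and no-compound control wells.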
AMA1 RON2 block – qHTS for Inhibitors of AMA1-RON; Towards Development of Antimalarial Drug Lead: Primary Screen; AID 720542, 2013; Potency, µM (titrated, usually from 58.2 µM), usual class: inhibitors; AlphaScreen AMA1-biotinylated RON2 peptide binding; 360,000 compounds, 0.2% hits; further: nearly all actives have a fitted effect of over 45% in size
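AMA1 (3D7) with his tag at 25 nM final met compounds first, then biotinylated RON2 peptide at 25 nM; detection used donor plus acceptor beads, 10 µg/mL apiece, read by AlphaScreen after 30 min at room temperature.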
AmpC inh no detg – qHTS Inhibitors of AmpC Beta-Lactamase (assay without detergent); AID 485341, 2010; Potency, µM (top dose mostly 57.1 µM), most hits filed as inhibitors; 330,000 compounds, 0.52% hits; P00811; AmpC nitrocefin hydrolysis, absorbance 480 nm, 0.0001% Triton; further: nearly all actives have a fitted effect of over 20% in size
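20 mM phosphate pH 7.0 + 0.01% (detergent screen) or 0.0001% Triton X-100; 5.3 nM AmpC reagent; cpd preinc 15 min RT; nitrocefin (800 uM stock) to start; A480 q20 s × 4 min; Activity was normalised to no-enzyme and no-compound control wells.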
Giardia growth – qHTS Assay for Inhibitors of Fructose-1,6-bisphosphate Aldolase from Giardia Lamblia: Giardia lamblia growth inhibition | Giardia lamblia trophozoite growth inhibition | 1,500 compounds, 5% hits | shares compounds with Giardia FBPA inh-1 | Potency, µM (series often up to 57.5 µM), usual class: inhibitors;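 further: trophozoites exposed to compound for 48 h at 37 °C; nearly all actives have a fitted effect of over 70% in size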
Mammal cell tox – qHTS Assay for Inhibitors of Fructose-1,6-bisphosphate Aldolase from Giardia Lamblia: Mammalian cellular toxicity | mammalian cell viability counter-screen, qHTS | shares compounds with Giardia FBPA inh-1 | 1,500 compounds, 4% hits | Potency, µM (series often up to 57.5 µM), usual class: inhibitors;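 further: Chinese hamster ovary cells used as mammalian cytotoxicity surrogate; viability measured as cellular ATP by luminescence; compound exposure lasted 48 h before reading; nearly all actives have a fitted effect of over 60% in size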
Giardia FBPA inh-2 – qHTS Assay for Inhibitors of Fructose-1,6-bisphosphate Aldolase from Giardia Lamblia: Primary screen confirmation; shares compounds with Giardia FBPA inh-1; purified Giardia aldolase enzyme activity, qHTS; Potency, µM (doses to about 57.5 µM), usual class: inhibitors; 1,500 compounds, 5% hits; further: nearly all actives have a fitted effect of over 45% in size
Rabbit aldolase – qHTS Assay for Inhibitors of Fructose-1,6-bisphosphate Aldolase from Giardia Lamblia: Rabbit FBPA Selectivity | AID 2794, 2010 | Rabbit muscle FBPA enzyme inhibition, selectivity counter-screen | shares compounds with Giardia FBPA inh-1 | 1,500 compounds, 4% hits | Potency, µM (top dose mostly 57.5 µM), actives largely listed as inhibitors; further: nearly all actives have a fitted effect of over 60% in size
GAPDH coupling – qHTS Assay for Inhibitors of Fructose-1,6-bisphosphate Aldolase from Giardia Lamblia: Coupling assay counterscreen confirmation | shares compounds with Giardia FBPA inh-1 | GAPDH coupling enzyme counterscreen, biochemical, qHTS | Potency, µM (doses to about 57.5 µM), hits mostly inhibitors | 1,500 compounds, 6% hits | AID 2795, 2010; further: nearly all actives have a fitted effect of over 55% in size
Numbers stand for hits; – = inactive; ? = inconclusive; · = no result given; [ ] = remark or other dose. The call rests on the fitted dose curve; in most records, active means well fitted curve in the direction sought with a large enough effect; inconclusive means small, poorly fitted or top-dose-only effect, or another doubt; inactive means no such curve, though single readings can be large; an effect the other way counts as inactive or inconclusive.

SMILES	Giardia FBPA inh-1	AmpC inh detg	AMA1 RON2 block	AmpC inh no detg	Giardia growth	Mammal cell tox	Giardia FBPA inh-2	Rabbit aldolase	GAPDH coupling
C[C@@H]1C(=O)O[C@@H]1[C@@H](C)CO[Si](c1ccccc1)(c1ccccc1)C(C)(C)C	–	·	·	·	·	·	·	·	·
CCN(CC)C(=O)CSc1n[nH]c(=S)n1N	7.06µM	–	–	–	–	–	–	–	–
COCCCNC(=O)c1ccccc1Oc1ccccc1	–	?	–	–	·	·	·	·	·
NC(N)=NCCC[C@H](N)C(=O)NCC(=O)N[C@@H](CC(=O)O)C(=O)N[C@@H](CO)C(=O)O	–	·	·	·	·	·	·	·	·
CNC(=S)N/N=C/c1ccc(-c2ccc(Cl)c([N+](=O)[O-])c2)o1	–	–	–	–	·	·	·	·	·
CC1(C)CC[C@]2(C(=O)O)C(O)C[C@@]3(C)C(=CCC4[C@@]5(C)CCC(O)C(C)(C)C5CC[C@@]43C)C2C1 (some centres undefined)	–	·	·	·	·	·	·	·	·
COc1cc(CN2CCC(C(=O)NC3CCCC3)CC2)cc(OC)c1O	17.7µM	–	–	–	–	–	3.98µM	?	?
Cc1ccc(-n2ncc3c(NCCc4ccccc4)ncnc32)cc1	·	–	·	·	·	·	·	·	·
Cc1c(NN=C(C#N)C#N)c(=O)n(-c2ccccc2)n1C	25µM	–	–	–	–	–	–	–	–
CCOc1ccc(Nc2nc3c(S(=O)(=O)c4ccc(CC)cc4)nnn3c3ccc(Cl)cc23)cc1	·	–	·	·	·	·	·	·	·
COC(=O)N/N=C\c1c(C)[nH]n(-c2ccccc2)c1=O	?	–	–	–	·	·	·	·	·
COc1cc(CC(=O)OCC(=O)NCCc2ccc(S(N)(=O)=O)cc2)cc(OC)c1OC	·	–	–	–	·	·	·	·	·
COc1ccc(S(=O)(=O)c2c(Nc3ccc(C)cc3)sc(C(=O)c3ccc4c(c3)OCO4)c2N)cc1	·	–	·	·	·	·	·	·	·
O=C(C1CCCN(S(=O)(=O)c2cccc3nsnc23)C1)N1CCN(c2cccc(Cl)c2)CC1 (centres undefined)	·	–	·	·	·	·	·	·	·
Cn1c(=S)c2[nH]c(SCCN)nc2n(C)c1=O	·	·	–	·	·	·	·	·	·
O=c1[nH]c2ccccc2c(O)c1SCCO	?	–	–	–	·	·	·	·	·
CCC(=O)N1CCN(c2ccc(NC(=O)c3cc4ccccc4o3)cc2Cl)CC1	?	–	–	–	·	·	·	·	·
CCNC(=S)N/N=C/c1ccc(C(=O)O)cc1	18µM	–	–	–	–[10.4 µM]	–	–	–	–
COCc1cc(OC)nc(-c2csc(C)n2)n1	–	–	–	–	·	·	·	·	·
COCCNC(=O)CNC(c1ccccc1)c1ccccc1	19.9µM	–	·	–	–	–	–	–	–
Cc1ccc(O)c(N=Cc2cccs2)c1	19.9µM	?	–	–	–	–	35.5µM	39.8µM	50.1µM
O=C(CN1C(=O)COc2ccc(S(=O)(=O)N3CCOCC3)cc21)N1CCN(c2ccc(Cl)cc2)CC1	·	–	·	·	·	·	·	·	·
O=C(Nc1nc(-c2ccccn2)cs1)c1ccco1	15.8µM	–	–	–	?	39.8µM	–	–	–
CCOc1ccc(CCNC(=O)C2CCCN(c3nnc(C)c4c(C)n(-c5ccccc5)nc34)C2)cc1 (centres undefined)	·	–	·	·	·	·	·	·	·
O=C(Nc1nnc(-c2cccs2)o1)c1ccc(S(=O)(=O)N2CCOCC2)cc1	14µM	–	–	–	–[10.4 µM]	–	–	–	–
SMILES	Giardia FBPA inh-1	AmpC inh detg	AMA1 RON2 block	AmpC inh no detg	Giardia growth	Mammal cell tox	Giardia FBPA inh-2	Rabbit aldolase	GAPDH coupling
Cc1[nH]n(-c2ccccc2)c(=O)c1/C=N/O	16µM	–	–	–	?	–	–	–	–
Cc1cc(Cl)ccc1C(O)c1ncc(-c2ccc(F)cc2)[nH]1 (centres undefined)	·	·	–	·	·	·	·	·	·
N#CC1=C2SCN(c3ccc(F)cc3)CN2C(=O)CC1c1cccc(F)c1 (centres undefined)	7.06µM	–	–	–	–	–	–	?	–
COc1cccc(-c2nc(-c3ccccc3)c(-c3ccccc3)[nH]2)c1OCC(=O)O	–	?	–	–	·	·	·	·	·
CC(C)(C)c1cc(Cl)ccc1OCCOCCN1CCCC1	?	–	?	–	·	·	·	·	·
O=C(CSc1cccc[n+]1[O-])CSc1cccc[n+]1[O-]	15.8µM	–	–	–	–[10.4 µM]	10µM	–	–	–
O=C(Nc1nnc([C@H]2C[C@H](O)[C@@H](CO)O2)s1)c1ccc(Oc2ccccc2)cc1	·	·	–	·	·	·	·	·	·
N#Cc1ccc(Cl)cc1NC(=O)CNCc1cccs1	15.8µM	–	–	–	?	–	–	–	–
O=C(NC(=S)Nn1cnnc1)c1ccc(F)cc1Cl	14µM	–	–	–	–	–	–	–	–
CN(CC(=O)Nc1ccc(Br)cc1)S(=O)(=O)c1cccc2nsnc12	·	–	·	·	·	·	·	·	·
Cn1ncnc2c(=O)n(C)c(=O)nc1-2	0.5µM	?	–	–	13µM	8.9µM	3.2µM	4.5µM	2.5µM
CCN(CC)CCNC(=O)c1ccc(Cn2c(=O)c3cccn3c3cccnc32)cc1	·	–	·	·	·	·	·	·	·
CCOC(=O)c1c(Nc2ccc(C)cc2)nnc(-c2ccccc2)c1-c1ccccc1	·	–	·	·	·	·	·	·	·
CCc1cccc(NC(=O)CSc2ncc3c(n2)-c2ccc(Cl)cc2N(Cc2ccccc2)S3(=O)=O)c1	·	–	·	·	·	·	·	·	·
COc1ccccc1CNC1CCCc2ccccc21 (centres undefined)	16µM	?	–	–	?	–	–	–	–
CCc1cc(=O)[nH]c(SCc2nc(-c3cccc(Cl)c3)no2)n1	·	–	·	·	·	·	·	·	·
CC(=O)NC(c1cccs1)c1cc([N+](=O)[O-])c2cccnc2c1O (centres undefined)	?	–	–	–	–	29.1µM	?	?	13µM
Cc1[nH]n(-c2ccccc2)c(=O)c1N=Nc1cccc([N+](=O)[O-])c1	8.9µM	?	–	–	–	–	–	–	–
COc1ccc(CNc2ncc(-c3cccc([N+](=O)[O-])c3)n2C)c(OC)c1OC	25.1µM	–	?	–	?	–	–	–	–
c1ccc2cc(OCCCn3ccnc3)ccc2c1	22µM	?	?	–	–	–	–	–	–

High-throughput results as filed in PubChem.
